Screening results from PubChem BioAssay.
Sampled rows, rich in hits. Any-hit rate of the full collection: about 2.8%.
MITF act – increases MITF-driven TRPM1 promoter luciferase signal. 300,000 compounds, 0.75% hits. activation, % at 12.5 µM. SK-MEL-5 TRPM1-promoter luciferase, 24 h; % of positive control, neutral wells = 0;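 active = mean activation of at least 80% with every replicate also reaching 80%; inconclusive = mean reaches 80% but some replicate falls short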;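 also: 0% = neutral control wells and 100% = parthenolide positive control wells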
Wnt act – activates Wnt/beta-catenin signaling in a reporter cell assay; activator, plate reader; AID 743398; 300,000 compounds, 1.2% hits; activation, % at 9.35 µM; in the data active = activation above about 30%, passing the limit was not always enough; inconclusive = no clear call, values can overlap the other calls;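 also: 0% = neutral control wells and 100% = positive control wells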
esBAF inh – inhibitors of esBAF chromatin remodeling in mouse ES cells; reporter increase, % at 12.5 µM; Bmi1-luciferase knock-in reporter, 24 h; 100% = twice the neutral-well signal; 350,000 compounds, 2% hits; in the data active = activation above about 40%; inconclusive = no clear call, values can overlap the other calls;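 also: 0% = median of the plate's neutral control wells and 100% = double that signal; a rise in the Bmi1 reporter signal indicates esBAF inhibition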
GAA850 FXN act – frataxin GAA850 promoter activation; activation, % at 6 µM; 360,000 compounds, 0.56% hits; HEK293 lucGAA850 FXN promoter luciferase reporter, 24 h; percent of 10 µM SAHA response;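 active = activation above the average of all compounds screened plus 3 SD, cutoff fixed separately per campaign, cut at about 7.5% in these data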;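 also: 0% = DMSO wells and 100% = 10 µM SAHA wells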
Active calls of the source: *; ? = inconclusive; . = no result shown.

SMILES	MITF act	Wnt act	esBAF inh	GAA850 FXN act
Cc1ccc(-c2nc(C#N)c(NCCc3ccccn3)o2)cc1	66.8	.	52.2*	1.4
O=C(O)c1cc2c(ccc3ccccc32)o1	-5.6	-2.1	-3.3	1.0
COCc1nn2c(N)c(-c3ccccc3)cnc2c1-c1ccccc1	107.8*	8.4	50.2*	7.0
Cc1ccc(NC(=S)NC(=O)C2CC2)c(C)c1	29.7	18.0	50.0*	3.9
O=C(OCc1ccc(Cl)c(Cl)c1)c1ccc[nH]1	56.3	12.0	49.7*	4.8
COc1ccc(C2=NN(CN3C(=O)C(=O)c4ccccc43)C(c3ccc(OC)cc3)C2)cc1 (centres undefined)	56.1	54.0*	.	4.8
O=C(CCc1nc2ccccc2s1)N1CCN(S(=O)(=O)c2cccs2)CC1	.	0.6	-1.6	1.5
Cn1nnc(-c2ccc(OCc3ccccc3F)cc2)n1	59.9	37.7*	3.0	6.7
O=C(COc1ccc(Cl)cc1Br)NC(=O)NC1CCCC1	152.2*	54.2*	72.1*	4.2
Cc1ccc(C)c(C(=O)CSc2nnnn2C(C)C)c1	45.0	.	51.4*	0.0
O=C(CCc1nnc(Cc2ccc(-c3ccccc3)cc2)o1)N1CCCC1	-2.1	-0.9	.	1.8
O=C(Nc1ccc2c(c1)[C@@H]1C[C@H](CC(=O)N3CCOCC3)O[C@H](CO)[C@@H]1O2)c1ccc2c(c1)OCO2	.	.	7.9	.
COc1ccc(NC(=O)N[C@@H]2CC[C@H](CCNC(=O)Nc3cc(F)ccc3F)O[C@H]2CO)cc1	.	.	10.0	.
O=C(Nc1cc([N+](=O)[O-])ccc1O)c1cccc([N+](=O)[O-])c1	30.7	5.6	25.1	1.3
Cc1occc1C(=O)O/N=C(\N)c1ccc(Cl)cc1	.	63.4*	64.1*	1.6
O=C(C[C@H]1CC[C@@H](NC(=O)CN2CCOCC2)[C@H](CO)O1)NCCc1ccncc1	.	.	-0.4	.
C[C@@H]1CN([C@H](C)CO)C(=O)c2cc(C#CC3CCCCC3)cnc2O[C@H]1CN(C)C(=O)C1CCCCC1	.	.	3.9	.
COC(=O)c1ccc(NC(=S)Nc2ccc(O)cc2)cc1	3.4	1.4	.	0.6
Cc1noc(C)c1S(=O)(=O)N(C)C[C@H]1Oc2ccc(NS(=O)(=O)c3cn(C)cn3)cc2C(=O)N([C@@H](C)CO)C[C@H]1C	.	.	-1.3	.
CC(C)n1c(/C=C/c2ccccc2)nc2ccccc21	53.1	21.2	50.9*	2.5
C[C@H]1CN([C@@H](C)CO)C(=O)c2cc(-c3ccc(C#N)cc3)cnc2O[C@H]1CN(C)C(=O)c1ccccc1	.	.	-2.1	.
CC(C)(C)c1ccc(OCc2ccc(C(=O)Nc3cccnc3)o2)cc1	5.4	?	63.1*	1.5
Cc1ccc(Cl)c(OCC(=O)Nc2cccnc2)c1	101.5*	26.5	34.0	5.0
CO[C@@H]1CN(C)C(=O)c2ccc(NC(=O)C3CCOCC3)cc2OC[C@H](C)N(C(=O)c2ccccc2)C[C@H]1C	.	.	-3.0	.
C[C@@H](O)C#Cc1ccc2c(c1)O[C@@H](CN(C)C(=O)c1ccccc1)[C@@H](C)CN([C@@H](C)CO)S2(=O)=O	.	.	8.1	.
SMILES	MITF act	Wnt act	esBAF inh	GAA850 FXN act
COc1ccc(CCC(=O)Nc2nc3ccccc3[nH]2)cc1	39.9	.	46.0*	1.9
CO[C@H]1CN(C)C(=O)c2cc(NS(=O)(=O)c3cccc(F)c3)ccc2OC[C@@H](C)N(Cc2cc(F)ccc2F)C[C@H]1C	.	.	0.2	.
C[C@H](CO)N1C[C@H](C)[C@@H](CN(C)S(=O)(=O)c2ccc(Cl)cc2)Oc2ccc(NC(=O)c3ccncc3)cc2C1=O	.	.	-4.9	.
CCCc1nc2c3ccccc3ccn2c1Cc1ccccc1	.	33.5*	51.6*	.
COC(=O)C[C@@H]1CC[C@H]2[C@H](COc3ccc(NS(C)(=O)=O)cc3C(=O)N2C)O1	.	.	-1.1	.
CCn1cc(C2=NOC(C(=O)Nc3ccc4c(c3)OCO4)C2)c(C)n1 (centres undefined)	1.5	-3.2	3.2	-1.5
O=C(Nc1ccc(SC(F)F)cc1)c1ccccc1F	79.5	16.6	.	1.7
Clc1ccc(N2CCN(c3cnc4ccccc4n3)CC2)cc1	39.2	.	44.7*	3.9
O=C(NCc1ccco1)c1cc2c(s1)CCCCC2	50.3	-4.6	56.8*	5.2
COc1cccc(/C(C)=N/NC(=O)c2ccc(N(C)C)cc2)c1	72.8	.	53.0*	1.2
Cc1noc(C)c1NC(=O)N[C@H]1CC[C@H](CCNC(=O)C2CCCC2)O[C@H]1CO	.	.	-1.1	.
N#C/C(=C\c1cccnc1)c1nc2c(s1)CCCC2	61.9	26.3	.	6.6
Cc1cccc(-c2noc(CSc3ccccc3)n2)c1	86.7*	-0.6	45.7*	3.2
C[C@H](O)C#Cc1ccc2c(c1)O[C@@H](CN(C)C(=O)C1CCC1)[C@H](C)CN([C@@H](C)CO)S2(=O)=O	.	.	1.7	.
O=C(O)Cn1cnc2c(oc3ccccc32)c1=O	-5.4	7.4	3.5	1.6
COc1ccc(C)c2sc(=NC(=O)c3ccc(C(C)=O)cc3)n(C)c12	?	21.7	.	6.3
Cc1ccc(SCc2nc(N)nc(Nc3ccccc3C)n2)cc1C	6.9	-2.0	.	3.9
COc1ccc(NC(=O)N(C)C[C@@H]2Oc3ccc(NC(=O)Nc4ccc5c(c4)OCO5)cc3CC(=O)N([C@@H](C)CO)C[C@H]2C)cc1	.	.	9.4	.
Nc1c(-c2ccccc2)cnc2cc(-c3ccccc3)nn12	58.4	55.7*	.	3.9
Cc1noc(C)c1S(=O)(=O)N(C)C[C@H]1Oc2c(cccc2N(C)C)C(=O)N([C@@H](C)CO)C[C@H]1C	.	.	1.6	.
C#CCNC(=O)c1cccn1-c1ncc(C(F)(F)F)cc1Cl	5.8	1.2	.	1.2
Cc1ccc(S(=O)(=O)N(C)C[C@@H]2Oc3ccc(NC(=O)Cc4ccccc4)cc3C(=O)N([C@@H](C)CO)C[C@H]2C)cc1	.	.	3.5	.
Cn1cccc1C(=O)C(=O)Nc1cccc(Cl)c1Cl	57.7	.	63.2*	5.8
CCC(=O)Nc1ccc2c(c1)C(=O)N(C)C[C@H](OC)[C@H](C)CN(Cc1cccnc1)[C@@H](C)CO2	.	.	-0.1	.
O=C(COC(=O)C1CCN(S(=O)(=O)c2cccs2)CC1)Nc1ccccc1	-4.3	-22.5	-4.3	0.1
SMILES	MITF act	Wnt act	esBAF inh	GAA850 FXN act
Cc1cc(C(=O)Nc2cccc3c2O[C@@H](CN(C)Cc2ccccc2)[C@H](C)CN([C@H](C)CO)C3=O)n(C)n1	.	.	-0.8	.
C[C@@H]1CCCCO[C@@H](CN(C)CC2CCCCC2)[C@@H](C)CN([C@@H](C)CO)C(=O)c2cc(NS(=O)(=O)c3cn(C)cn3)ccc2O1	.	.	-0.2	.
CCCCc1noc2c1/C(=N\O)CC(c1ccccc1)C2 (centres undefined)	55.9	2.2	59.5*	4.4
COC(=O)c1ccc(C(=O)Nc2ccc(F)cc2)cc1	79.0	28.4	66.6*	2.4
O=C(Nc1nccs1)c1ccc(CSc2ccccc2)o1	?	38.1*	39.1	7.2
COC(=O)c1ccc(/C=C(\C#N)c2ccccn2)cc1	107.4*	10.4	101.7*	5.0
Cc1cc(C(=O)Nc2ccc3c(c2)C(=O)N(C)[C@@H]2CC[C@@H](CC(=O)N[C@H](C)c4ccccc4)O[C@@H]2CO3)no1	.	.	-0.6	.
C=C(C)C1CC=C(C)/C(=N/NC(=O)c2ccoc2C)C1 (centres undefined)	28.8	.	72.8*	6.9
CN(C(=O)COc1ncnc2ccccc12)C1CCCCC1	-2.1	-0.7	-0.5	-0.1
O=C(/C=C/Nc1ccccc1F)c1ccc(Br)cc1	32.3	46.0*	.	6.7
C#CCNC(=O)/C=C/c1ccc(C)cc1	91.4*	27.5	32.3	5.2
